Hits are enriched below; roughly 1.7% of the tested compounds scored in any of these assays.
p53ts 32C tox = kills p53ts cells at the permissive temperature; 130,000 compounds, 0.93% hits; AID 924; H1299-p53A138V at 32C, ATP luminescence viability, 24 h; Potency, µM (titrated, usually from 46.1 µM), for inactives: at the highest dose activity change, negative = cytotoxicity, usual class: cytotoxic;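 also: 0% = DMSO and -100% = full killing by reference compound; nearly all actives have a fitted effect of over 55% in size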
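Viability by ATPlite luminescence after 24 h compound treatment (up to 46 uM) at the permissive 32C. Cells are H1299 carrying p53 A138V. Scale runs from DMSO basal to 100 uM tamoxifen as full kill; AC50 from Hill fits.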
Peg3 imprint = genomic imprint erasure induction | Potency, µM (top dose mostly 60.7 µM), inactives show at the top dose activity change, positive = activation, most hits filed as activators | mouse ES Peg3-LacZ reporter, beta-gal luminescence, 40 h | AID 1948 | 110,000 compounds, 0.02% hits
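Gelatin-coated wells received 300 freshly trypsinized female ES cells with a Peg3LacZ-Neo reporter on the maternal allele, then incubated 40 hours at 37C. BetaGlo was added for 5 minutes at room temperature before a single luminescence read.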
IkB sig inh = suppresses IkB signaling in ABC-DLBCL reporter cells | ABC-DLBCL IkBa-CBG/CBR dual luciferase ratio, 4 h; response scale: scaled: untreated 0%, proteasome inhibitor 100% | Potency, µM (doses to about 57.1 µM), without a hit: at the top dose IkBa stabilization activation | 110,000 compounds, 0.04% hits; active = well fitted curve in the direction sought with a large enough effect in the signal ratio, not every such curve was filed as active; inconclusive = small, poorly fitted or top-dose-only effect, or a change in a side signal; the % refers to the signal ratio;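 also: the direction sought is a rising ratio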
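Curves were fitted separately to fusion (green), unfused (red) and ratio luminescence, then classed by r2, magnitude and activity. Cells: OCI-Ly3, 4 h compound plus doxycycline at 37C; 10 uM MG-132 defined full response.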
p53ts 39C kill = cytotoxicity in p53ts cells at nonpermissive temperature. H1299-p53A138V viability at 39C, ATP luminescence, 24 h. AID 902. Potency, µM (titrated, usually from 46.1 µM), for the others: at the top dose activity change, negative = cell killing, actives largely listed as cytotoxic. 130,000 compounds, 1.5% hits; also: % is scaled to controls: 0 for no effect and ±100 for the full control effect; nearly all actives have a fitted effect of over 55% in size
An asterisk follows results filed as active; i = inactive; ? = inconclusive; . = no result given; ! = a repeat was not active; [ ] = another dose, or the depositor's remark. Unless noted, calls follow the shape of the dose curve; as a rule, active = well fitted curve in the direction sought with a large enough effect; inconclusive = small, poorly fitted or top-dose-only effect, or another doubt; inactive = no such curve, though single readings can be large; an effect the other way counts as inactive or inconclusive. Potency is read from the fitted curve at half-maximal effect.

SMILES	p53ts 32C tox	Peg3 imprint	IkB sig inh	p53ts 39C kill
CC(C)C(=O)Nc1cccc(-c2cn3ccsc3n2)c1	?	6.4%	3.2%	-2.9%
COc1ccc(-c2cc(C(F)(F)F)nc(SCCC(=O)Nc3cc(C)ccc3O)n2)cc1	-1.3%	-2.6%[10.9 µM]	?	10µM*
CN1CCN(CCCN2c3ccccc3Sc3ccc(Cl)cc32)CC1	15.8µM*!	-24.2%	-0.4%[25.6 µM]	20µM*
COc1ccc2c(c1)C(c1ccccc1OC)CC(=O)O2 (configuration not stated)	.	10.6%	.	.
Cc1nnc(SCc2cnc(-c3ccc(C(C)C)cc3)s2)n1C	1.58µM*	-14.3%	-0.6%	2µM*
COc1ccc(N2CCN(C(=O)C(C)n3nc(C)c4sc5ccccc5c4c3=O)CC2)cc1 (configuration not stated)	10µM*	-30.7%[10.9 µM]	-4.5%	10µM*
Cc1ccc(C)c(Cn2c(=O)n(CCCCC(=O)NCc3ccccc3Cl)c(=O)c3ccccc32)c1	3.2%	10.5%[10.9 µM]	2.6%	25.1µM*
COc1cccc(-c2nnc(-c3ccc(C)o3)o2)c1	12.6µM*	.	.	11.2µM*
CCOc1ccc(N2Cc3ccccc3C2)cc1	12.6µM*	-60.9%	0.9%	?
CCOC(=O)CN(Cc1ccccc1)C(C(=O)NC1CCCCC1)c1ccccc1 (configuration not stated)	-28.0%	11.3%[10.9 µM]	?	2.51µM*
COc1ccc(CNc2ncnc3ccc(-c4ccc(N(C)C)cc4)cc23)c(OC)c1	5.6%	-19.3%	5.2%[11.4 µM]	8.5%
CCOc1ccc(S(=O)(=O)Nc2ccc(O)c(Sc3ncn[nH]3)c2)cc1	-1.5%	.	.	9.9%
Cc1ccc(C)c(N2CCN(C(=O)C3CCN(C(=O)c4cc5sccc5n4C)CC3)CC2)c1	27.6%	-16.5%[10.9 µM]	?	-25.6%
Cc1nn(C(C)C(=O)N2CCCCC2)c(=O)c2c1sc1ccccc12 (configuration not stated)	5.3%	.	.	1.7%
Cc1cc(N2CCCCC2)n2ncc(-c3ccccc3)c2n1	12.6µM*	-25.3%	4.3%	?
COc1ccc(-c2cc(C(=O)N3CCCCC3)no2)cc1OC	-20.3%	-38.2%	?	-22.6%
COc1ccc(-c2cc(C(=O)NCc3ccc(F)cc3)c3c(-c4ccc(F)cc4)[nH]nc3n2)cc1OC	?	-13.3%[10.9 µM]	?	12.6µM*
CCc1cccc(C)c1NC(=O)Cn1nc(C)n2cccc2c1=O	-4.4%	-7.8%[10.9 µM]	?	12.6µM*
Cc1ccc(C2c3c(-c4ccccc4O)n[nH]c3C(=O)N2CCCO)cc1 (configuration not stated)	18.9%	-10.0%[10.9 µM]	?	1.3%
CC(C)C(=O)Nc1cccc(NC(=O)c2cc3ccccc3o2)c1	?	-43.6%	?	?
C[C@@H]1CC[C@H]2[C@H](C)C3[C@H](C[C@H]4[C@@H]5CC=C6C[C@@H](O)CC[C@@]6(C)[C@@H]5C[C@@H](O)[C@]34C)N2C1 (some centres not stated)	.	-13.7%[10.9 µM]	.	.
Cc1cc(C(=O)Nc2ccc3c(c2)OCCO3)co1	10µM*	.	.	15.8µM*
Cc1cccc(N2CCN(c3ncnc4c3cnn4-c3ccc(Cl)cc3)CC2C)c1 (configuration not stated)	?	2.5%[10.9 µM]	?	15.8µM*
CCN(CC)CCOC(=O)c1ccc(NC(=O)c2nn(-c3ccc(C)cc3)c(=O)c3c2c2ccccc2n3C)cc1	3.98µM*	-31.0%[10.9 µM]	?	3.98µM*
CC(C)C1O[C@H](/C=C\c2ccccc2)OCC1(C)C (some centres not stated)	.	-10.2%[10.9 µM]	.	.
SMILES	p53ts 32C tox	Peg3 imprint	IkB sig inh	p53ts 39C kill
CCC(=O)N1CCN(c2ccc(NC(=O)c3cc4ccccc4o3)cc2Cl)CC1	?	-13.9%	?	?
CN(C)c1ccc(-c2ccc3ncnc(NC4CC4)c3c2)cc1	-5.4%	-28.0%	4.2%[11.4 µM]	-10.3%
Cc1ccc2c(c1)C(=O)[C@@]1(O)CCN(c3ccccc3)C1=N2	7.5%	-10.3%	0.7%	-6.1%
COCc1nnc(NC(=O)c2cccs2)s1	-15.0%	-22.0%	4.0%	-9.1%
CCCCN1C(=O)c2[nH]nc(-c3ccccc3O)c2C1c1ccc(C(C)(C)C)cc1 (configuration not stated)	?	24.8%[10.9 µM]	?	12.6µM*
CCC(=O)Nc1cccc(-c2cn3ccsc3n2)c1	-15.3%	-8.2%	0.4%	-16.5%
COc1cccc(Cn2c(=O)c(-c3ccc(Cl)cc3)nc3cncnc32)c1	-25.7%	-18.7%	-0.2%[11.4 µM]	?
COCCn1c(=O)c(-c2ccc(F)cc2)nc2cnc(N3CCOCC3)nc21	11.4%	-4.4%	0.0%[11.4 µM]	-4.9%
CC(=O)Nc1ccc(-c2cn3ccsc3n2)cc1	10µM*	-48.0%	7.4%	?
Nc1cnn([C@@H]2O[C@H](CO)[C@@H](O)[C@H]2O)c(=O)n1	-15.0%[1.84 µM]	4.9%	-0.4%	-23.0%
CCCC(=O)N1CCN(c2ccc(NC(=O)c3cc4ccccc4o3)cc2Cl)CC1	?	-25.6%	?	15.8µM*
CC1CCCN(c2ncnc3c2cnn3-c2ccc(F)cc2)C1 (configuration not stated)	2µM*	-47.4%[10.9 µM]	6.2%	2µM*
Cc1nn(C(C)C(=O)NC2CCC(C)CC2)c(=O)c2c1sc1ccccc12 (configuration not stated)	11.2µM*	-30.3%[10.9 µM]	?	10µM*
O=C(CCN1C(=O)c2ccccc2C1=O)Nc1ccc(-c2cn3ccsc3n2)cc1	-15.4%	-51.9%	-0.7%	?
O=C(/C=C\c1ccc(O)c(O)c1)O[C@H]1C[C@@](O)(C(=O)O)C[C@H](O)[C@@H]1O	.	.	-1.2%[11.4 µM]	.
O=C(Nc1cc2ccc(O)cc2oc1=O)c1ccccc1	?	-57.4%[10.9 µM]	i	7.94µM*
CC(=O)OCC1OC(C#CC2=CCCCC2)C=CC1OC(C)=O (configuration not stated)	3.6%[9.22 µM]	.	.	-3.6%[9.22 µM]
Cc1cccc(-n2ncc3c(N4CCCCCC4)ncnc32)c1	?	-19.0%[10.9 µM]	?	3.98µM*
CCCOc1cccc(C(=O)N(Cc2cc(OC)c(OC)c(OC)c2)C2CCS(=O)(=O)C2)c1 (configuration not stated)	9.0%	?	-0.7%	8.7%
CCCC(c1nnnn1Cc1ccc(F)cc1)N1CCN(C2CCCCC2)CC1 (configuration not stated)	?	3.6%	0.5%	20µM*
CCOc1ccc(NC(=O)N2CC=C(c3c[nH]c4ccccc34)CC2)cc1	15.8%	15.0%[10.9 µM]	?	-12.6%
CN(C)c1ccc(-c2ccc3ncnc(N(C)Cc4ccco4)c3c2)cc1	-4.8%	-24.5%	1.8%[11.4 µM]	-8.5%
Cc1nc(NCc2ccccc2)c2nc(-c3ccccc3)n(CCN3CCOCC3)c2n1	-0.8%	-14.0%	.	-3.1%
CCCCN1C(=O)c2[nH]nc(-c3ccccc3O)c2C1c1ccc(OCc2ccccc2)cc1 (configuration not stated)	23.6%	-9.2%[10.9 µM]	?	12.6µM*
COc1ccc(NC(=O)Cn2c(SCc3ccc(C)cc3)nc3cccnc32)cc1OC	3.16µM*	.	.	.
Cc1ccc(C(C(=O)NC2CCCCC2)N(C)Cc2ccccc2)cc1 (configuration not stated)	-1.5%	-11.9%[10.9 µM]	18.8%	-23.8%

Screening data (PubChem)
